# Data as given in publication PMC5700166.
# Substitutions are numbered along the chain they refer to.
# What was measured:
# Assay in all cases: protein-binding microarray (PBM); PBM: ~300 nM protein, 6 mM HEPES pH 7.8, 80 mM KCl, 0.5 mM EDTA, 0.5 mM EGTA, 6% glycerol, 35 ng/ul poly-dIdC, 1% milk, 1 h, room temperature; Ap Aiptasia and Nv Nematostella (sea anemones) / Co Capsaspora / Aq Amphimedon (sponge) / Dm Drosophila / Hu human; RHD is the Rel homology domain; high values mean tight binding
# Details in all cases: dsDNA, one strand shown
# [1] = biological target: T1, GST-Nv-NF-kB (Ser allele) (Nematostella vectensis, UniProt A7UNT2 2-411)
# T1 sequence: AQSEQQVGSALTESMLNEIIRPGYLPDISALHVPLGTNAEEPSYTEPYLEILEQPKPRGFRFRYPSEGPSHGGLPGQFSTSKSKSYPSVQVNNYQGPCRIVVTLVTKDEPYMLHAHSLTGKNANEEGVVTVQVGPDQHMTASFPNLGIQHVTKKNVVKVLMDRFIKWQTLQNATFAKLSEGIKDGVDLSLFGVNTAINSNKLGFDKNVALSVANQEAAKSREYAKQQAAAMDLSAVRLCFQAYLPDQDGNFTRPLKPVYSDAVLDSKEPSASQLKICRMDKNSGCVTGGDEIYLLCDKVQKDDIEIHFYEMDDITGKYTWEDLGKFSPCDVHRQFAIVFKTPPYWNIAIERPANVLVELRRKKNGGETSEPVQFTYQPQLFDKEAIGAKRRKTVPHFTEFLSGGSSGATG
# [2] = biological target: T2, GST-Ap-NF-kB RHD (Exaiptasia pallida (Aiptasia), UniProt A0A913YAJ5 2-422)
# T2 sequence: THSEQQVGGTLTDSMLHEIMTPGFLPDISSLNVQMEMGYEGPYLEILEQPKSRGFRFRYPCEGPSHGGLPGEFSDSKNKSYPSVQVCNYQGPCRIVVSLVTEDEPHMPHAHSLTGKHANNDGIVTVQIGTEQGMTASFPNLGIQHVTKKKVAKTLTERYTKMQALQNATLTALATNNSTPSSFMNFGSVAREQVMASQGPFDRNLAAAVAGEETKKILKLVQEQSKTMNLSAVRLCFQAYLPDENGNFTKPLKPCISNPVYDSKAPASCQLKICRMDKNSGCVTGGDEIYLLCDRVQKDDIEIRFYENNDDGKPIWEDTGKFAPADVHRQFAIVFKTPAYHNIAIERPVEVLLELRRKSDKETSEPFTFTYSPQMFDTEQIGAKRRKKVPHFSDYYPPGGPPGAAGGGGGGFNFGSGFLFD
# [3] = biological target: T3, GST-Co-NF-kB (Capsaspora owczarzaki, UniProt F1ARL5 200-546)
# T3 sequence: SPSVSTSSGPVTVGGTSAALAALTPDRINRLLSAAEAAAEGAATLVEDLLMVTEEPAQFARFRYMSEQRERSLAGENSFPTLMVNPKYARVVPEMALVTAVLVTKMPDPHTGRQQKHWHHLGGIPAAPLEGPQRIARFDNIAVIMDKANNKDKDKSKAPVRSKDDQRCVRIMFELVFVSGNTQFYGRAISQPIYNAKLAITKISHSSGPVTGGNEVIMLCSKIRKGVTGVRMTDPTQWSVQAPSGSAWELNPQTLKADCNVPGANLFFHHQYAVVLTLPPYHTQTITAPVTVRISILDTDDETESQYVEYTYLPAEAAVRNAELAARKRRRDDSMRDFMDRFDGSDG
# [4] = biological target: T4, GST-Dm-Relish (Drosophila melanogaster, UniProt Q94527 99-473)
# T4 sequence: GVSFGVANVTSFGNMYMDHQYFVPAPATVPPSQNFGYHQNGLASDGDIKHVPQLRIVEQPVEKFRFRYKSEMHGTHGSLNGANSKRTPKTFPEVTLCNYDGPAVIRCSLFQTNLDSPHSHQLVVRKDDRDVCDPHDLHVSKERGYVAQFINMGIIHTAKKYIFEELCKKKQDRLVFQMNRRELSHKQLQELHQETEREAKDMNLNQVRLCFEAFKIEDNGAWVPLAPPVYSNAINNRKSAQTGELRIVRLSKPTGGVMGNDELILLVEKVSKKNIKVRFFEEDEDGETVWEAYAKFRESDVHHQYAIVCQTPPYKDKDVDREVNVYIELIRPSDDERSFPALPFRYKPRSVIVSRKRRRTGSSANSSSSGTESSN
# [5] = biological target: T5, GST-Nv-NF-kB (Cys allele) (Nematostella vectensis, UniProt E5G601 2-411)
# T5 sequence: T1 sequence with R21Q, S66C, N207S, Q215E, A217V, K225E, E268A, E399D
sequence,measurement,setting,value
CCGATTAACATCACACTGTTCAGTGATGTTAATCGGGTCTTGATTCGCTTGACGCTGCTG,binding signal,[1],1.06 z-score
CCGATTAACATCACCCGGCGCAGTGATGTTAATCGGGTCTTGATTCGCTTGACGCTGCTG,binding signal,[2],1.17 z-score
same,binding signal,[3],2.3 z-score
CCGATTAACATCAAGGGGGGGGGTGATGTTAATCGGGTCTTGATTCGCTTGACGCTGCTG,binding signal,[2],5.14 z-score
same,binding signal,[3],7.25 z-score
same,binding signal,[4],5.34 z-score
CCGATTAACATCACCCCCCCCCCTGATGTTAATCGGGTCTTGATTCGCTTGACGCTGCTG,binding signal,[2],5.35 z-score
same,binding signal,[3],7.37 z-score
same,binding signal,[4],4.97 z-score
CCGATTAACATCAGGTAATATATTGATGTTAATCGGGTCTTGATTCGCTTGACGCTGCTG,binding signal,[1],2.14 z-score
CCGATTAACATCAGCCATATTTGTGATGTTAATCGGGTCTTGATTCGCTTGACGCTGCTG,binding signal,[3],1.13 z-score
CCGATTAACATCACCCAAAGTTTTGATGTTAATCGGGTCTTGATTCGCTTGACGCTGCTG,binding signal,[3],1.24 z-score
CCGATTAACATCACCCGCTTTATTGATGTTAATCGGGTCTTGATTCGCTTGACGCTGCTG,binding signal,[3],1.23 z-score
CCGATTAACATCAGGGAGCCGTATGATGTTAATCGGGTCTTGATTCGCTTGACGCTGCTG,binding signal,[2],1.18 z-score
CCGATTAACATCACCCCCCCCCATGATGTTAATCGGGTCTTGATTCGCTTGACGCTGCTG,binding signal,[2],4.92 z-score
same,binding signal,[1],3.7 z-score
same,binding signal,[3],7.08 z-score
same,binding signal,[4],5.37 z-score
CCGATTAACATCAAGAACCTTCTTGATGTTAATCGGGTCTTGATTCGCTTGACGCTGCTG,binding signal,[5],1.02 z-score
CCGATTAACATCAATAGTACCGATGATGTTAATCGGGTCTTGATTCGCTTGACGCTGCTG,binding signal,[2],1.43 z-score
same,binding signal,[5],1.03 z-score
same,binding signal,[1],3 z-score
CCGATTAACATCAGCATTCCCAATGATGTTAATCGGGTCTTGATTCGCTTGACGCTGCTG,binding signal,[5],1.29 z-score
same,binding signal,[3],1.08 z-score
CCGATTAACATCAGATACCAGGGTGATGTTAATCGGGTCTTGATTCGCTTGACGCTGCTG,binding signal,[3],1.09 z-score
CCGATTAACATCAACCCCCCCCCTGATGTTAATCGGGTCTTGATTCGCTTGACGCTGCTG,binding signal,[2],5.71 z-score
same,binding signal,[1],4.2 z-score
same,binding signal,[3],5.49 z-score
same,binding signal,[4],5.26 z-score
CCGATTAACATCAAGTACCAGGGTGATGTTAATCGGGTCTTGATTCGCTTGACGCTGCTG,binding signal,[2],1.05 z-score
CCGATTAACATCAACCCCAGCTCTGATGTTAATCGGGTCTTGATTCGCTTGACGCTGCTG,binding signal,[2],1.01 z-score
same,binding signal,[5],1.21 z-score
same,binding signal,[3],1.8 z-score
same,binding signal,[4],1.14 z-score
CCGATTAACATCAGATAGGTACTTGATGTTAATCGGGTCTTGATTCGCTTGACGCTGCTG,binding signal,[1],2.46 z-score
CCGATTAACATCACTGGGAGGGCTGATGTTAATCGGGTCTTGATTCGCTTGACGCTGCTG,binding signal,[2],1.08 z-score
same,binding signal,[3],1.47 z-score
CCGATTAACATCAATTAGGTGGGTGATGTTAATCGGGTCTTGATTCGCTTGACGCTGCTG,binding signal,[2],1.19 z-score
same,binding signal,[3],1.13 z-score
CCGATTAACATCAGCTTGGGAAATGATGTTAATCGGGTCTTGATTCGCTTGACGCTGCTG,binding signal,[5],1.84 z-score
same,binding signal,[3],2.33 z-score
CCGATTAACATCAAAGAGGAGTCTGATGTTAATCGGGTCTTGATTCGCTTGACGCTGCTG,binding signal,[5],1.23 z-score
CCGATTAACATCACCCCGAACGCTGATGTTAATCGGGTCTTGATTCGCTTGACGCTGCTG,binding signal,[2],1.59 z-score
same,binding signal,[3],2.02 z-score
CCGATTAACATCAATTTGGGAAATGATGTTAATCGGGTCTTGATTCGCTTGACGCTGCTG,binding signal,[5],2.58 z-score
same,binding signal,[3],1.92 z-score
CCGATTAACATCAAGGGTGGAAATGATGTTAATCGGGTCTTGATTCGCTTGACGCTGCTG,binding signal,[3],1.66 z-score
CCGATTAACATCACCCCATCTCGTGATGTTAATCGGGTCTTGATTCGCTTGACGCTGCTG,binding signal,[2],1.2 z-score
same,binding signal,[3],2.11 z-score
same,binding signal,[4],1.42 z-score
